SMILES strings stand for the structures. Records with an inconclusive call do not appear. The source made the active and inactive calls. The call rests on the fitted dose curve.
Potency means the concentration at half of the fitted maximal effect.

This assay is described as follows: qHTS for Inhibitors of Cell Surface uPA Generation: Wild-type Protective Antigen (WT-PrAg) Counterscreen for Cherry-picked Compounds. On activity (protection): 0% is about no effect. The following applies: cells, WT protective antigen toxicity counterscreen; series mostly up to 115 µM; activity (protection): at the top concentration. (In general: Quantitative high-throughput screening tests each substance at several concentrations.)
With `C[C@@H](C(=O)Nc1ccc2ccccc2c1)[C@@H]1C[C@@]1(C)[C@@H](NC(=O)c1cccnc1)c1ccccc1`, the “activity (protection)” value is -2.34% (inactive).

As for `COCCN(C(=O)c1ccccc1OC)c1nnc(C)s1`, the “activity (protection)” value was -1.62% (inactive). On the same count and under the same terms, next, `CCCCCN(C(=O)CCC(=O)OCCOc1cccc(Cl)c1)c1c(N)n(CCCC)c(=O)[nH]c1=O`: -0.186% (inactive); `Cc1nc(NC(=O)COC(=O)CCc2ccccc2)c(Cl)cc1Cl`: -2.5% (inactive). For `Cc1cc(C)cc(S(=O)(=O)c2cn(C)c3cc(N4CCN(C)CC4)c(F)cc3c2=O)c1`, the “activity (protection)” value is -0.207% (inactive). Turning to `COC(=O)c1cc(CNC(=O)c2ccc(N3CCCC3)c([N+](=O)[O-])c2)ccc1OC`, the “activity (protection)” value was -1.8% (inactive). The same measure, in the same setting: then `CC(=O)Oc1ccccc1C(=O)Nc1ccccc1C(=O)N1CCCC1`, with -0.405% (inactive); and `CN(CC(=O)NCCCn1ccnc1)S(=O)(=O)c1ccc(Cl)cc1`, with 0.0947% (inactive); and `COc1ccccc1NNC(=O)C(O)(c1ccccc1OC)c1ccccc1OC`, with 1.06% (inactive).

With `COc1ccc(/C=C/C(=O)Nc2ccccc2Cl)cc1S(=O)(=O)N1CCOCC1`, the “activity (protection)” value was -0.626% (inactive).

As for `COc1ccc(CNCCC2(C(C)C)CCOC(C)(C)C2)cc1` (stereo not given), the “activity (protection)” value was -0.773% (inactive). Regarding `CCNC(=S)NNC(=O)c1ccncc1`, the “activity (protection)” value is -1.28% (inactive). Consider `C=CCn1c(=O)c(C(=O)NCCc2ccc(Cl)cc2)c(O)c2cc(OC)c(OC)cc21`, for which the “activity (protection)” value was 1.13% (inactive). On to `Cc1cc(N2C(=O)C(O)=C(C(=O)c3ccco3)C2c2ccc(Cl)cc2)no1` (stereo not given), for which the “activity (protection)” value was -2% (inactive).

Consider `O=C(O)c1ccc(-c2ccc(/C=C3\NC(=O)N(Cc4ccc(Cl)cc4)C3=O)o2)cc1`, for which the “activity (protection)” value is 0.0956% (inactive). `Cc1ccccc1OCCC(=O)NNC(=O)c1ccccc1F`: the “activity (protection)” value is -0.207% (inactive). Regarding `COc1ccc(-c2cc3nc(-c4ccccc4)cc(N4CCCC(O)C4)n3n2)cc1` (stereo not given), the “activity (protection)” value is 2.16% (inactive). For `O=C(C1CCCCN1S(=O)(=O)c1ccc(F)cc1)N1CCN(c2ccccc2F)CC1` (stereo not given), the “activity (protection)” value is 4.03% (inactive). On the same count and under the same terms, next, `Cc1ccn(CCC(=O)N2CCc3ccccc32)n1`: -0.997% (inactive); `O=C(NC(=S)Nc1c(F)cc(F)cc1Br)c1ccc2c(c1)OCCO2`: 0.392% (inactive); `Cc1ccc(NC(=S)N2CCN(Cc3ccc4c(c3)OCO4)CC2)c(C)c1`: -2.43% (inactive). `CCOC(=O)N1CCN(C(=O)c2ccc3c(c2)sc2nc(-c4ccc(OC)cc4)cn23)CC1`: the “activity (protection)” value was -0.943% (inactive). Regarding `Nc1cc(=O)[nH]c(SCC(=O)Nc2cccc([N+](=O)[O-])c2)n1`, the “activity (protection)” value is -1.09% (inactive). Consider `CCO[C@H]1OC(C(=O)N2CCCCCCC2)=C[C@@H](c2ccc(C(F)(F)F)cc2)[C@@H]1CCCO`, for which the “activity (protection)” value is -1.81% (inactive).

In the case of `CC1CCCCN1C(=O)CSc1nc2ncccc2[nH]1` (stereo not given), the “activity (protection)” value was -1.11% (inactive). For `C[N+]1(CC(O)c2ccccc2)CCCCCC1` (stereo not given), the “activity (protection)” value is 0.142% (inactive). Regarding `COc1ccc(C(C)=O)cc1CSC(=N)N`, the “activity (protection)” value is -1.28% (inactive). In the case of `CCOC(=O)c1c(NC(=S)NC)sc2c1CCCC2`, the “activity (protection)” value is -0.204% (inactive). As for `O=C(Nc1ccc(Cl)cc1)Nc1nnc(-c2ccncc2)s1`, the “activity (protection)” value is -2.16% (inactive).

`CCOc1ccccc1CN1CCCC(CNS(=O)(=O)c2ccc(OC)cc2)C1` (stereo not given): the “activity (protection)” value was -1.27% (inactive). In the case of `CC(C)C1Oc2ccccc2N(CC(=O)NC2CCCCC2)C1=O` (stereo not given), the Potency was 36.9 µM (active). For `C/C=C/C(=O)Nc1cccc(C2=NOC3(C2)C[C@@H](C(N)=O)N(C(=O)c2cc([N+](=O)[O-])cc([N+](=O)[O-])c2C)C3)c1` (stereo not given in full), the “activity (protection)” value is -1.15% (inactive). As to `COC(=O)CCSCC(=O)N1N=C(c2ccc(OC)cc2)CC1c1cccc(OC)c1OC` (stereo not given), the “activity (protection)” value is -2.08% (inactive). The same measure, in the same setting: next, `Cc1ccc(S(=O)(=O)NC(=O)Nc2nccs2)cc1`: -1.79% (inactive).

Regarding `CC(=O)[C@@]1(O)[C@H](C)CC2C3CC=C4CC(OP(=O)(O)O)CC[C@]4(C)C3CC[C@@]21C` (stereo not given in full), the “activity (protection)” value is 0.986% (inactive). With `CC(C)NCC1CCc2cc(CO)c([N+](=O)[O-])cc2N1` (stereo not given), the “activity (protection)” value is 4.76% (inactive). For the compound `Cc1cc2c(cc1S(=O)(=O)Nc1ccc(F)cc1)n(C)c(=O)c(=O)n2C`, the “activity (protection)” value was -0.472% (inactive).

In the case of `Cc1ccc(NC(=O)CS(=O)Cc2nc(-c3ccc(C)cc3)oc2C)cc1` (stereo not given), the “activity (protection)” value was -1.52% (inactive).

On to `O=C(O)CNC(=S)N(Cc1ccccc1)Cc1cccnc1`, for which the “activity (protection)” value was -0.77% (inactive).

Regarding `O=C1OCC/C1=C\c1ccc(O)cc1`, the “activity (protection)” value is -1.6% (inactive).

Values taken from PubChem BioAssay AID720518 (National Center for Advancing Translational Sciences (NCATS), 2013).
